# From PubChem
# KB-3-1 tox: kills parental KB-3-1 adenocarcinoma cells | KB-3-1 viability, CellTiter-Glo ATP luminescence, 72 h | Potency, µM (highest dose often 46.1 µM), hits mostly cytotoxic | actives 1.4% (n = 400,000); further: potency means the concentration at half of the fitted maximal effect; on the % scale 0 is the no-effect control and ±100 the full control effect; nearly all actives have a fitted effect of over 60% in size
#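 Using CellTiter-Glo luminescence, growth of non-resistant KB-3-1 adenocarcinoma cells is assessed 72 h after pin-tool compound addition at 37 °C. Normalized responses across the concentration series yield fitted curves.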
# KB-V1 MDR tox: kills drug-selected multidrug resistant KB-V1 cells | KB-V1 MDR cells viability, CellTiter-Glo, 72 h | Potency, µM (series often up to 46.1 µM), most hits filed as cytotoxic | actives 3.4% (n = 400,000) | AID 1347076; further: potency means the concentration at half of the fitted maximal effect; on the % scale 0 is the no-effect control and ±100 the full control effect; nearly all actives have a fitted effect of over 60% in size
#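 KB-V1 MDR subline cells in DMEM (phenol-red free, 10% FBS) exposed to compounds in qHTS concentration series for 72 h at 37 degrees C. Viability read by CellTiter-Glo luminescence; concentration-effect curves fitted after normalization and correction.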
# SW480 rereplic: induces DNA re-replication in SW480 colon adenocarcinoma cells | SW480 DNA re-replication, Hoechst DNA content imaging, 48 h | Potency, µM (doses to about 46.1 µM), inactives show at the highest dose re-replication activation, most hits filed as activators | actives 1.8% (n = 340,000); further: potency means the concentration at half of the fitted maximal effect; % of control where 0% means no effect; nearly all actives have a fitted effect of over 55% in size
#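 Cells (250 per well) received 23 nL compound or DMSO by pin tool and were kept 48 hr at 37 C, 5% CO2. Nuclei were then stained with Hoechst for 40 min and scanned for DNA content.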
# MCF10A rerep: induces DNA re-replication in MCF 10a normal breast cells | MCF 10A DNA re-replication, Hoechst nuclear intensity, 48 h | Potency, µM (top dose mostly 46.1 µM), without a hit: at the top dose activity, positive = re-replication, hits mostly activators | actives 2.9% (n = 350,000) | AID 624296; further: potency means the concentration at half of the fitted maximal effect; % of control where 0% means no effect; nearly all actives have a fitted effect of over 50% in size
# IL-1B inflam inh: blocks inflammasome-driven IL-1 beta release; THP-1 LPS/ATP IL-1B secretion, AlphaLISA, 16 h; active compounds read low; activity change, % at 57.5 µM; actives 4.7% (n = 360,000); AID 743279; in the data active means activity change below about -50%; inconclusive means mostly about -30% to -49%; further: on the % scale 0 is the no-effect control and ±100 the full control effect
#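 Secreted IL-1B measured by AlphaLISA bead assay after 16 h compound exposure of THP-1 cells; compounds (final up to 57.5 uM) added 1 h before LPS (250 ng/mL) and ATP (1.25 mM) stimulation; lower signal means less secretion.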
# * hit, by the source's call; i = inactive; u = inconclusive; x = not tested or not shown; ! = repeats disagree; [ ] = another dose, or the depositor's remark. Only some compounds are listed: those with a hit (about 9.9% of all), similar ones and a draw of the others. Unless noted, the call rests on the fitted dose curve; in most records, active means well fitted curve in the direction sought with a large enough effect; inconclusive means small, poorly fitted or top-dose-only effect, or another doubt; inactive means no such curve, though single readings can be large; an effect the other way counts as inactive or inconclusive.
SMILES,KB-3-1 tox,KB-V1 MDR tox,SW480 rereplic,MCF10A rerep,IL-1B inflam inh
Cc1cc(/C=N/n2cnnc2)c(C)n1-c1ccc(OCc2ccc(F)cc2)cc1,u,u,1.5%,-3.9%,-80.4*
COc1ccccc1CC(=O)NCc1nn(-c2ccccc2)nc1C,i,i,0.2%,8.0%,0.0
CC(=O)c1cccc(NC(=O)C2=CC(c3ccc(F)cc3)=NS(=O)(=O)N2C)c1,i,i,x,x,x
Cc1ccc(/C=N/NC(=O)c2cccs2)cc1[N+](=O)[O-],i,14.6µM*,-8.0%,1.2%,-1.9
COc1ccc(C(=O)c2c[nH]c(C(=O)N=CN(C)C)c2)cc1,i,i,-1.6%,-0.6%,6.5
CN(CCNC(=O)c1cc2c(=O)n(C)c3ccccc3c2n1C)Cc1ccccc1,u,i,3.2%,20.6µM*,u
CC(C)c1ccc(OCC(=O)Nc2ccc(S(=O)(=O)Nc3ncccn3)cc2)cc1,i,i,x,x,x
O=C(Nc1ccccc1)c1cc2c(-c3ccccc3)nn(-c3ccccc3)c2s1,i,u,x,x,x
N#Cc1cnn2c1nc(N1CCCCC1)c1ccccc12,u,11.6µM*,3.0%,15.7%,0.0
CCN(CC)c1ccc(NC(=O)c2ccc3c(c2)c(C)c(C)n3C)cc1,23.1µM*,16.4µM*,u,u,-17.1
Cc1cc(/C=C2\Cc3ccccc3C2=O)c(C)n1-c1ccccc1,i,i,u,20.6µM*,-61.9*
COc1ccc(CC2=CC(=O)c3ccccc3C2=O)cc1,i,i,-0.4%,u,-97.8*
CC(=O)c1ccc(-c2cnc3c(NC=O)cc(-c4ccccc4Oc4ccccc4)cn23)cc1,11.6µM*,u,x,x,-15.1
CC1(C(=O)N/N=C/c2c(F)c(F)c(F)c(F)c2F)CC1(Cl)Cl (stereo unspecified),i,i,u,u,-99.5*
COc1ccccc1OCC(=O)Nc1cc(S(=O)(=O)N2CCOCC2)ccc1N1CCCCC1,i,i,6.5%,15.4%,-54.6*
CCC(C)NC(=O)CSc1nnc(-c2ccc(C)cc2)c(-c2ccc(C)cc2)n1 (stereo unspecified),i,i,x,x,x
CC(C)Oc1ccc(OCCNC2CCCC2)cc1,i,i,-9.4%,u,-8.5
O=C1c2ccccc2NC(c2cccs2)N1O (stereo unspecified),i,i,-78.2%,-0.9%,13.3
O=C(N/N=C/c1ccc2c(c1)OCO2)C1COc2ccccc2O1 (stereo unspecified),i,10.3µM*,0.5%,9.2%,10.7
Cc1ccc2c(c1)nnn2C1CCN(CC(=O)Nc2ccccc2N2CCOCC2)CC1,i,u,11.4%,-0.4%,-52.9*
CC(C)C(=O)NNC(=O)c1cc2sccc2s1,i,i,-24.1%,0.7%,-8.0
O=c1cc(C(Cl)(Cl)Cl)oc2c1ccc1ccccc12,u,i,13µM*,8.2µM*,-72.7*
Clc1ccc(C(c2ccccc2)c2c[nH]c3ccccc23)s1 (stereo unspecified),u,i,x,x,x
Cc1ccc(Cn2c(=N)c(C(=O)NCc3ccco3)cc3c(=O)n4ccccc4nc32)cc1,u,i,3.55µM*,11.2µM*,-7.6
C=CCNC(=O)COC(=O)COc1ccc(Cl)cc1,i,i,-26.3%,2.3%,23.3
SMILES,KB-3-1 tox,KB-V1 MDR tox,SW480 rereplic,MCF10A rerep,IL-1B inflam inh
COc1ccccc1C=CC(=O)C=Cc1ccccc1OC,u,u,8.2µM*,3.26µM*,-104.3*
CC(C)C(=O)NNC(=O)CN1CCN(c2nc(-c3ccccc3)cs2)CC1,i,i,-0.7%,8.5%,-14.4
COc1cc(-c2coc3c(C(=O)NCc4ccc(OC)c(OC)c4)cccc23)ccc1O,u,u,x,x,-5.2
Cc1ccc(S(=O)(=O)c2nnn3c2nc(N2CCN(c4ccccc4F)CC2)c2ccccc23)cc1C,i,i,x,x,x
Brc1ccc(C2=Nn3c(Cn4nnc5ccccc54)nnc3SC2)cc1,i,i,1.3%,19.8%,-5.5
CCN(CC)S(=O)(=O)c1ccc(C)c(NC(=O)/C=C/c2cccs2)c1,i,8.2µM*,6.5%,11.9%,u
CCOc1cc(/C=N/NC(=O)C(=O)NCCCOC(C)C)cc(Br)c1O,i,u,u,-61.0%,12.7
Cc1ccc2c(c1)NC(=O)CC(c1ccccc1)=N2,i,i,0.9%,-2.4%,-9.9
COc1ccc(-c2nc3ccccc3n2Cc2ccccc2)cc1,i,i,-4.8%,6.0%,-0.6
CCOC(=O)Cn1c(=O)oc2cc(S(=O)(=O)N(C)c3ccc(OC)cc3)ccc21,i,i,-99.6%,1.7%,-57.0*
Cc1ccc(-n2ncc3c(=O)n(Cc4cccnc4)cnc32)cc1,18.4µM*,11.6µM*,-10.4%,-0.8%,12.5
O=S(=O)(CC(CN1CCCCC1)N1CCCCC1)c1ccccc1 (stereo unspecified),i,i,u,6.51µM*,-96.7*
COc1cc(/C=N\NC(=O)c2ccc(-c3ccccc3)cc2)cc(OC)c1O,i,i,-0.5%,u,u
Cc1ccc(-n2ncc(C(=O)NCc3cccs3)c2C2CCN(C(=O)OC(C)(C)C)CC2)cc1C,i,i,x,x,x
O=C(NCC(c1ccc2c(c1)OCO2)N1CCOCC1)c1ccc(F)cc1 (stereo unspecified),i,i,x,x,x
CCOc1ccccc1NC(=O)CN1C(=O)CC(c2ccco2)Sc2ccccc21 (stereo unspecified),u,13µM*,x,x,x
CNC(=O)c1cc2c(=O)n3cccc(C)c3nc2n(C(C)C)c1=N,i,i,u,3.66µM*,4.2
CCCCC(CC)Cn1c(O)c(/C=C2\C=NN=C2c2ccccc2)sc1=S (stereo unspecified),u,u,3.2%,u,-104.2*
COc1ccc(N2CCN(C(CNC(=O)C(=O)NCc3cccnc3)c3ccco3)CC2)cc1 (stereo unspecified),i,u,5.0%,0.8%,66.6
c1ccc(-c2ccccc2OCCN2CCCC2)cc1,i,i,1.3%,8.9%,u
CCOC(=O)c1nnc(-c2ccc(C)cc2)nc1Sc1ccccc1Cl,u,i,-4.4%,7.31µM*,-96.5*
